The source of these data is PubChem BioAssay (NCATS).

Inconclusive results are not listed. Unmarked numbers belong to inactive results. Calls of active or inactive are those of the source. Calls follow the shape of the dose curve; as a rule, active = well fitted inhibition curve with a large enough effect; inconclusive = small, poorly fitted or top-dose-only effect; inactive = flat fitted curve, though single readings scatter.
% is scaled to controls: 0 for no effect and ±100 for the full control effect.

This test can be described thus: P-glycoprotein substrates identified in KB-8-5-11 adenocarcinoma cell line, qHTS therapeutic library screen (AID 1346987). Also: nearly all actives have a fitted effect of over 65% in size. The note with it: KB-8-5-11 (P-gp overexpressing) viability, CellTiter-Glo, 72 h; series mostly up to 44.5 µM; activity change, negative = cytotoxicity: at the top concentration. In a few lines:
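Luminescence from CellTiter-Glo, read 5 min after addition, quantified survival of KB-8-5-11 (P-gp-overexpressing) cells exposed to compounds for 72 h. AC50 was derived from concentration-response curves.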
On to `C=C1CC/C=C(/CO)C(=O)C[C@@H]2[C@@H]1CC2(C)C`, for which the compound was called inactive.
Turning to `C=C(C)[C@@H](C)[C@H]1O[C@]23C[C@]4(CO2)C(CCC2[C@@]5(C)CC[C@H](O[C@@H]6OC[C@H](O)[C@H](O[C@@H]7O[C@H](CO)[C@@H](O)[C@H](O)[C@H]7O)[C@H]6O[C@@H]6O[C@@H](CO)[C@H](O)[C@H]6O)C(C)(C)C5CC[C@]24C)C3[C@@](C)(O)[C@@H]1OC(C)=O` (some centres not stated), the activity change, negative = cytotoxicity is 4.3% [at 9.29 µM].
Same read-out and setting: the figure for `COC(=O)[C@@]1(C)CC[C@]2(C(=O)O[C@@H]3O[C@H](CO)[C@@H](O)[C@H](O)[C@H]3O)CC[C@]3(C)C(=CCC4[C@@]5(C)CC[C@H](O[C@@H]6O[C@H](C(=O)O)[C@@H](O)[C@H](O)[C@H]6O)C(C)(C)C5CC[C@]43C)[C@@H]2C1` (some centres not stated) is -9.96% [at 9.29 µM].
With `Cc1nnc(C(C)C)n1C1CC2CCC(C1)N2CCC(NC(=O)C1CCC(F)(F)CC1)c1ccccc1` (configuration not stated), the compound was classed as inactive.
For the compound `CN1C(=O)c2ccccc2NC(=O)[C@]12O[C@@H]2c1cccc(O)c1`, the “activity change, negative = cytotoxicity” value was 8.4%.
The same measure, in the same setting: the figure for `O=S(=O)(Nc1ccc(C(O)(C(F)(F)F)C(F)(F)F)cc1)c1cccs1` is 5.55%; for `CN1Cc2c(N)cccc2C(c2ccccc2)C1` (configuration not stated) it is 4.55%.
As to `COc1ccc(/C=C/C(=O)O[C@@H]2[C@@H](OC(C)=O)[C@@H](OC(C)=O)[C@H](O[C@H]3[C@@H]4C=CO[C@@H](O[C@@H]5O[C@H](CO)[C@@H](O)[C@H](O)[C@H]5O)[C@@H]4[C@@]4(CO)O[C@@H]34)O[C@H]2C)cc1O`, the “outcome” value is “inactive [at 17.3 µM]”.
On the same count and under the same terms, the entry for `Oc1ccc([C@H]2COc3cc(O)ccc3C2)cc1` is “inactive”.
In the case of `CC(O)C(O)/C=C/C=C/C(=O)O[C@@H]1C=C2COC(=O)[C@]2(O)[C@@]2(C)CCCC(C)(C)C12` (some centres not stated), the “activity change, negative = cytotoxicity” value is 2.92% [at 17.3 µM].
As for `CC(C)CC(=O)OC[C@H]1O[C@@](COC(=O)CC(C)C)(O[C@H]2O[C@H](CO)[C@@H](O)[C@H](O)[C@H]2O)[C@@H](OC(=O)CC(C)C)[C@@H]1OC(=O)CC(C)C`, the “outcome” value is “inactive [at 17.3 µM]”.
Still for that read-out and setting: the entry for `C[C@@H](Nc1cc(NS(=O)(=O)N2CCC2)nc(SCc2cccc(F)c2F)n1)[C@@H](O)CO` is “inactive”.
With `C=C1CCC2[C@@](C)(C=O)CCC[C@]2(C)[C@H]1CC/C(C)=C/CO` (some centres not stated), the “activity change, negative = cytotoxicity” value was 0.557%.
`CC(=O)OC(C)OC(=O)C(C)c1ccc(-c2ccccc2)c(F)c1` (configuration not stated): the Potency entry is “inactive”.
As to `CC(=O)OC1C(O)CC(O[C@@H]2O[C@H](CO)[C@@H](O)[C@H](O)[C@H]2O)C2CCC3C(=O)OC(c4ccoc4)CC3(C)C21` (some centres not stated), the “activity change, negative = cytotoxicity” value is 8.86% [at 17.3 µM].
For the compound `OCC1OC(Oc2cc(O)c3c(c2)OC(c2ccc(O)cc2)C(O)C3)C(O)C1O` (configuration not stated), the “outcome” value was “inactive [at 17.3 µM]”.
Regarding `CN1CC[C@@H](NC(=O)Nc2ccc(C#N)cc2)C[C@@H]1c1nc2ccccc2[nH]1`, the “activity change, negative = cytotoxicity” value was 1.99%.
